Laboratory results: PubChem BioAssay AID1159580 (chemical genetic matrix, 2015)
“And” between values parts separate entries of the source, which are not always exact repeats. Identical values can stand only once. In all, about 5,500 compounds went through this assay and about 2,000 (36%) were called active. Not shown: some 18% with an inconclusive outcome. Rule as the data show it: active = normalized growth mostly below about 0.91 (no sharp cut-off); inconclusive = no clear call, values can overlap the other calls; inactive = mostly above about 0.92. Some of the results follow.

Experiment: chemical genetic growth profiling, strain panel (AID 1159580);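 also: tested at 20 µM; growth read once vehicle control cultures reached saturation at 30 °C; 1 = growth at the plate median or of vehicle wells; lower values mean less growth of the strain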
Settings: S. cerevisiae deletion strains, growth OD

Measured: normalized growth

O=C(NCO)c1cccnc1
inactive: locus YAL013W, strain DEP1, stronger effect = lower value 0.99 | locus YAL021C, strain ccr4, stronger effect = lower value 1.02 | locus YAL026C, strain drs2, stronger effect = lower value 1.01 | locus YAL030W, strain snc1, stronger effect = lower value 1.01 | locus YBL061C, strain skt5, stronger effect = lower value 1.01 | locus YBR009C, strain hhf1, stronger effect = lower value 0.998 | locus YBR021W, strain FUR4, stronger effect = lower value 1.04 | locus YBR023C, strain chs3, stronger effect = lower value 1 | locus YBR171W, strain sec66, stronger effect = lower value 1.03 | locus YBR229C, strain ROT2, stronger effect = lower value 0.997 | locus YBR231C, strain swc5, stronger effect = lower value 1 | locus YBR279W, strain paf1, stronger effect = lower value 1.01 | locus YCL011C, strain gbp2, stronger effect = lower value 1.01 | locus YCL016C, strain dcc1, stronger effect = lower value 1.01 | locus YCL029C, strain bik1, stronger effect = lower value 0.971 | locus YCL061C, strain MRC1, stronger effect = lower value 0.999 | locus YCL069W, strain vba3, stronger effect = lower value 1 | locus YCR088W, strain abp1, stronger effect = lower value 1 | locus YDL005C, strain med2, stronger effect = lower value 1 | locus YDL035C, strain GPR1, stronger effect = lower value 0.985 | locus YDL040C, strain nat1, stronger effect = lower value 1.01 | locus YDL074C, strain BRE1, stronger effect = lower value 1 | locus YDL101C, strain DUN1, stronger effect = lower value 0.99 | locus YDL134C, strain PPH21, stronger effect = lower value 0.988 | locus YDL185W, strain tfp1, stronger effect = lower value 1.01 | locus YDL192W, strain arf1, stronger effect = lower value 0.987 | locus YDR001C, strain nth1, stronger effect = lower value 1 | locus YDR069C, strain doa4, stronger effect = lower value 0.999 | locus YDR101C, strain arx1, stronger effect = lower value 0.991 | locus YDR137W, strain rgp1, stronger effect = lower value 1.02 | locus YDR150W, strain NUM1, stronger effect = lower value 0.98 | locus YDR159W, strain sac3, stronger effect = lower value 1 | locus YDR162C, strain NBP2, stronger effect = lower value 1 | locus YDR195W, strain ref2 0.993 | locus YDR297W, strain sur2, stronger effect = lower value 1.01 | locus YDR318W, strain mcm21, stronger effect = lower value 0.978 | locus YDR334W, strain swr1, stronger effect = lower value 1.01 | locus YDR335W, strain msn5, stronger effect = lower value 1.01 | locus YDR388W, stronger effect = lower value 0.989 | locus YDR392W, strain spt3, stronger effect = lower value 0.893 | locus YDR502C, strain sam2, stronger effect = lower value 0.996 | locus YEL003W, strain gim4, stronger effect = lower value 1.01 | locus YEL037C, strain rad23, stronger effect = lower value 1.02 | locus YEL061C, strain CIN8 (second series), stronger effect = lower value 1.01 | locus YEL061C, strain CIN8, stronger effect = lower value 0.996 | locus YER015W, strain faa2, stronger effect = lower value 1 | locus YER016W, strain bim1, stronger effect = lower value 1.01 | locus YER110C, stronger effect = lower value 0.97 | locus YER111C, strain swi4, stronger effect = lower value 1 | locus YER155C, strain BEM2 (second series), stronger effect = lower value 1.01 | locus YER155C, strain BEM2, stronger effect = lower value 0.996 | locus YER167W, strain BCK2, stronger effect = lower value 0.982 | locus YFR010W, strain ubp6, stronger effect = lower value 1.01 | locus YGL078C, strain dbp3, stronger effect = lower value 0.979 | locus YGL086W, strain mad1, stronger effect = lower value 0.983 | locus YGL167C, strain pmr1, stronger effect = lower value 1.01 | locus YGL173C, strain kem1, stronger effect = lower value 1.01 | locus YGL227W, strain vid30, stronger effect = lower value 1 | locus YGL240W, strain doc1, stronger effect = lower value 0.988 | locus YGL248W, strain PDE1, stronger effect = lower value 0.994 | locus YGL253W, strain hxk2, stronger effect = lower value 1.01 | locus YGR078C, strain PAC10, stronger effect = lower value 0.995 | locus YGR135W, strain pre9, stronger effect = lower value 1.02 | locus YGR229C, strain SMI1, stronger effect = lower value 1.01 | locus YGR252W, strain gcn5, stronger effect = lower value 1.01 | locus YHR013C, strain ard1, stronger effect = lower value 0.984 | locus YHR027C, strain rpn1, stronger effect = lower value 1.01 | locus YHR030C, strain SLT2, stronger effect = lower value 0.984 and 0.995 | locus YHR079C, strain IRE1 (second series), stronger effect = lower value 0.989 | locus YHR079C, strain IRE1, stronger effect = lower value 0.992 | locus YHR094C, strain hxt1, stronger effect = lower value 0.982 | locus YHR129C, strain ARP1, stronger effect = lower value 0.994 | locus YHR142W, strain chs7, stronger effect = lower value 1.02 | locus YHR200W, strain rpn10, stronger effect = lower value 0.981 | locus YIL066C, strain RNR3, stronger effect = lower value 0.98 | locus YIL073C, strain SPO22, stronger effect = lower value 0.894 | locus YIL125W, strain kgd1, stronger effect = lower value 0.975 | locus YIR030C, strain dcg1, stronger effect = lower value 0.992 | locus YJL092W, strain hpr5, stronger effect = lower value 1.01 | locus YJL095W, strain BCK1 (second series), stronger effect = lower value 1 | locus YJL095W, strain BCK1, stronger effect = lower value 1.01 and 0.998 | locus YJL115W, strain asf1, stronger effect = lower value 1 | locus YJL129C, strain trk1, stronger effect = lower value 1.01 | locus YJL134W, strain LCB3, stronger effect = lower value 0.988 | locus YJL154C, strain vps35, stronger effect = lower value 1 | locus YJL164C, strain tpk1, stronger effect = lower value 0.998 | locus YJL166W, strain qcr8, stronger effect = lower value 1.01 | locus YJL168C, strain set2, stronger effect = lower value 0.982 | locus YJL187C, strain SWE1 (second series), stronger effect = lower value 0.982 | locus YJL187C, strain SWE1, stronger effect = lower value 1 | locus YJR043C, strain POL32, stronger effect = lower value 0.983 | locus YJR066W, strain TOR1, stronger effect = lower value 0.906
